Results published in publication PMC7862700, “An all-to-all approach to the identification of sequence-specific readers for epigenetic DNA modifications on cytosine”.

Legend:
Experiment in all cases: DAPPL (digital affinity profiling via proximity ligation, sequencing); 10 mM Tris-HCl pH 7.5, 50 mM NaCl, 1 mM DTT, 4% glycerol, room temperature, 30 min; GST-TFs on glutathione beads, 16-mer random dsDNA library, 0.1% formaldehyde crosslink after washing; high values mean tight binding
[1] = molecular target: T1, FEV (Homo sapiens, UniProt Q99581 1-238); conditions: protein: recombinant; tags: N-terminal GST; dsDNA, one strand shown
T1 sequence: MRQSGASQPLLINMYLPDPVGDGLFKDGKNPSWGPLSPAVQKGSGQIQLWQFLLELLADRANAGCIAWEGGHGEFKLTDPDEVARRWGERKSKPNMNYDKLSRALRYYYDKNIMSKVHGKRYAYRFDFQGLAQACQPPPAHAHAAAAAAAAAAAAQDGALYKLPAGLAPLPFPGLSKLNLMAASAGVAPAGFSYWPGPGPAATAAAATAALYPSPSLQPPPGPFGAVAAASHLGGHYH
Summary of the method: (§1)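 The binding signal reported is, for every hexamer, its read frequency for a factor over its read frequency for the tag-only sample. Reads came from pools of yeast-expressed, GST-fused human transcription factors on glutathione beads, barcoded with DNA and mixed with that sample, which were incubated with 200 nmole of a random double-stranded 16-mer DNA library in Tris/NaCl/DTT/glycerol buffer at room temperature for 30 min. After washing, the pools were crosslinked with 0.1% formaldehyde, proximity-ligated with BsaI/T4 ligase for 1 h at 37 °C, PCR-amplified and sequenced on an Illumina NextSeq500.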

[2] = molecular target: ETV5 (Homo sapiens, UniProt P41161 1-510); conditions: protein: recombinant; tags: N-terminal GST; dsDNA, one strand shown
Summary of the method: as §1

[3] = molecular target: HSF1 (Homo sapiens, UniProt Q00613 1-529); conditions: protein: recombinant; tags: N-terminal GST; chain copies: 3; dsDNA, one strand shown
Summary of the method: as §1

[4] = molecular target: T2, SPIC (Homo sapiens, UniProt Q8N5J4 1-248); conditions: protein: recombinant; tags: N-terminal GST; dsDNA, one strand shown
T2 sequence: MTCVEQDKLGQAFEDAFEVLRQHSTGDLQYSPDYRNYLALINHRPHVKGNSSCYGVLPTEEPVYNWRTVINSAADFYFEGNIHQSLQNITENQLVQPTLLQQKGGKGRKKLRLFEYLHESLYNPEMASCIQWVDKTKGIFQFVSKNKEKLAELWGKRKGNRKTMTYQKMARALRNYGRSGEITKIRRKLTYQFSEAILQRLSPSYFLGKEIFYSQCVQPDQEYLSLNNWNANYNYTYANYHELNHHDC
Summary of the method: as §1

[5] = molecular target: ELF4 (Homo sapiens, UniProt Q99607 1-663); conditions: protein: recombinant; tags: N-terminal GST; dsDNA, one strand shown
Summary of the method: as §1

[6] = molecular target: T3, ELK4 (Homo sapiens, UniProt P28324-2 1-405); conditions: protein: recombinant; tags: N-terminal GST; dsDNA, one strand shown
T3 sequence: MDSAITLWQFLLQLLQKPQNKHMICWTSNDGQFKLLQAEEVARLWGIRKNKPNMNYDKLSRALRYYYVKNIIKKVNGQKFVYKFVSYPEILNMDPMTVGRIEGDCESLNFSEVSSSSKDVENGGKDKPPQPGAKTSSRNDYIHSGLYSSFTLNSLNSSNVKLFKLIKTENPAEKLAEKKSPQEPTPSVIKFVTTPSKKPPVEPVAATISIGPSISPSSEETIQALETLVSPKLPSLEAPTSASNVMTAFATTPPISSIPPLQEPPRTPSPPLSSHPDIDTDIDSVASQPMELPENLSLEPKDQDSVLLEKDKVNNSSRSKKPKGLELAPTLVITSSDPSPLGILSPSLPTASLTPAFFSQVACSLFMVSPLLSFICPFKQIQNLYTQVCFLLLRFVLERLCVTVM
Summary of the method: as §1

[7] = molecular target: T4, ETV2 (Homo sapiens, UniProt O00321 1-342); conditions: protein: recombinant; tags: N-terminal GST; dsDNA, one strand shown
T4 sequence: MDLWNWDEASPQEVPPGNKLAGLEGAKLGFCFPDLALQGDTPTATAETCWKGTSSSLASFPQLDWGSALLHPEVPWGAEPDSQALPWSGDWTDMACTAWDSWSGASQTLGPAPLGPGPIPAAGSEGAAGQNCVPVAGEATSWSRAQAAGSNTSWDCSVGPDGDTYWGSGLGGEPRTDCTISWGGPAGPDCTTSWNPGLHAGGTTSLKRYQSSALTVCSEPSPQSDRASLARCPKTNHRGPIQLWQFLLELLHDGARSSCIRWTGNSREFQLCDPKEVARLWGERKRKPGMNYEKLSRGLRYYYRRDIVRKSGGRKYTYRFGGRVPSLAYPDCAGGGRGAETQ
Summary of the method: as §1

[8] = molecular target: T5, ELF3 (Homo sapiens, UniProt P78545 1-371); conditions: protein: recombinant; tags: N-terminal GST; dsDNA, one strand shown
T5 sequence: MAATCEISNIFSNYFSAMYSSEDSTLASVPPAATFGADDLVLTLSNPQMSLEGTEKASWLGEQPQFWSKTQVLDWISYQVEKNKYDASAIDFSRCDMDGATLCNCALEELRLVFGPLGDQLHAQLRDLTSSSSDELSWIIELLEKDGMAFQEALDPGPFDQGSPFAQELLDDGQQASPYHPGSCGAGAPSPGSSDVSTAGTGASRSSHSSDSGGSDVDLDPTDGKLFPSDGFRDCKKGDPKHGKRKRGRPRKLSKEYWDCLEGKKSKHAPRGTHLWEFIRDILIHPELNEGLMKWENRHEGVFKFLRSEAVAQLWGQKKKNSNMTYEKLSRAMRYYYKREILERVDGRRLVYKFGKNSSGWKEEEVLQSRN
Summary of the method: as §1

[9] = molecular target: CRX (Homo sapiens, UniProt O43186 1-299); conditions: protein: recombinant; tags: N-terminal GST; dsDNA, one strand shown
Summary of the method: as §1

ELF4, sequence (Q99607 whole entry): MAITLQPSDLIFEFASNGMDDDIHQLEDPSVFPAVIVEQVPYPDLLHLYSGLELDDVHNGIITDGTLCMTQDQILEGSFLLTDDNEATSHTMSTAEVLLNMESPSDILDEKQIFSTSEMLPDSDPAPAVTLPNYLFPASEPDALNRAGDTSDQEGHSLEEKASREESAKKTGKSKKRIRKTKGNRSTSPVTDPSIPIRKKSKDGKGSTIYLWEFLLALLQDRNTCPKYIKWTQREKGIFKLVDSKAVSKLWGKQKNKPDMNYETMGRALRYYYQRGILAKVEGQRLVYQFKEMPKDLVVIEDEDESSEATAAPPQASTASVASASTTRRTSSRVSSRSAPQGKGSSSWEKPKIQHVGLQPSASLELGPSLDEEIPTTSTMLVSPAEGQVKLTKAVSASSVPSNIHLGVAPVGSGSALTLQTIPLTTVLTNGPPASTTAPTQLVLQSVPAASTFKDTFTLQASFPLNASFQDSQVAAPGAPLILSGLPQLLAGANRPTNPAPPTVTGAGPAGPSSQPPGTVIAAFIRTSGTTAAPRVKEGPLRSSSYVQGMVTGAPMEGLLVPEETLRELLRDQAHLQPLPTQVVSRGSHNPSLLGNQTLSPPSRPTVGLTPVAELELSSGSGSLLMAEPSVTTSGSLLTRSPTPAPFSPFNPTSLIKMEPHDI
ETV5, sequence (P41161 whole entry): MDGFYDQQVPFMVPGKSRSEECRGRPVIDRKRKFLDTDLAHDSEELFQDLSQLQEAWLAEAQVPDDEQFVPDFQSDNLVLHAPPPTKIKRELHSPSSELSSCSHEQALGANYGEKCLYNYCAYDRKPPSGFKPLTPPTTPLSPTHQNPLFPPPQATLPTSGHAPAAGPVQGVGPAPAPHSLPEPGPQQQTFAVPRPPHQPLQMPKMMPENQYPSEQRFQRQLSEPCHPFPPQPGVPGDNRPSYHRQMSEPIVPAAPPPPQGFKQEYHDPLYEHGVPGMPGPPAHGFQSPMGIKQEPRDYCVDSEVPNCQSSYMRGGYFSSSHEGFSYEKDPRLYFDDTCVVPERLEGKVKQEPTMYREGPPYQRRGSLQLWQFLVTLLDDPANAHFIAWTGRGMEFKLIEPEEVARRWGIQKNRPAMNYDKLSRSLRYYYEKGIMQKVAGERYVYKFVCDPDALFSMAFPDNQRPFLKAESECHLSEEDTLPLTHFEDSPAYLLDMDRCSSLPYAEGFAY
CRX, sequence (O43186 whole entry): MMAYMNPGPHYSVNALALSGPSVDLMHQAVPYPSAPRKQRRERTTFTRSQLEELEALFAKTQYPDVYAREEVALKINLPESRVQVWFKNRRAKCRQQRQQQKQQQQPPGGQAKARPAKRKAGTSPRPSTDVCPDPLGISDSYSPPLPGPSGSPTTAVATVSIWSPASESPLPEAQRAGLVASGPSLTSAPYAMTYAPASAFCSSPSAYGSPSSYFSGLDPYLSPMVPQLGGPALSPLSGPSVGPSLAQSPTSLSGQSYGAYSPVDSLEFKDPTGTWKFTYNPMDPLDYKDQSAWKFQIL
HSF1, sequence (Q00613 whole entry): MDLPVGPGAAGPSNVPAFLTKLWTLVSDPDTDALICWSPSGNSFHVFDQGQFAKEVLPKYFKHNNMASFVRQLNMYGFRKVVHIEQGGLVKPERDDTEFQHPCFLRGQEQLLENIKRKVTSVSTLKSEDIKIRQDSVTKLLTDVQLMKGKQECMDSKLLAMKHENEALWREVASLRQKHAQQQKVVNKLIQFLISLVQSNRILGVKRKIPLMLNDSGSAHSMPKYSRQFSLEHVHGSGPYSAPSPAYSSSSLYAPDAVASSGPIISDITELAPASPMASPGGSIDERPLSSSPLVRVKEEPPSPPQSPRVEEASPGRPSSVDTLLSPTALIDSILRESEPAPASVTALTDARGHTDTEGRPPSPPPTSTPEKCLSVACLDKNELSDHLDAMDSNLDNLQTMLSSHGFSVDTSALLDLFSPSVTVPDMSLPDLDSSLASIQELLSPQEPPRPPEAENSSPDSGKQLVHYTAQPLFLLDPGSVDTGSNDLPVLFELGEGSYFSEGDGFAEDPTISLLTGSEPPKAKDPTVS

Sequence: TCCCAG
- binding signal [1]: 1.08 fold enrichment (6-mer frequency, TF over GST control)
- binding signal [2]: 1.06 fold enrichment (6-mer frequency, TF over GST control)
- binding signal [3]: 1.16 fold enrichment (6-mer frequency, TF over GST control)
- binding signal [4]: 1.01 fold enrichment (6-mer frequency, TF over GST control)
- binding signal [5]: 1.15 fold enrichment (6-mer frequency, TF over GST control)
- binding signal [6]: 1.25 fold enrichment (6-mer frequency, TF over GST control)
- binding signal [7]: 1.02 fold enrichment (6-mer frequency, TF over GST control)
- binding signal [8]: 1.14 fold enrichment (6-mer frequency, TF over GST control)
- binding signal [9]: 1.19 fold enrichment (6-mer frequency, TF over GST control)
